Compounds with a hit are over-represented: about 11% of the library has one in this group of screens.
Tau ThT inhib: qHTS for Inhibitors of Tau Fibril Formation, Thioflavin T Binding | Microtubule-associated protein tau (Homo sapiens), P10636 | recombinant tau K18 P301L, heparin-induced fibrillization, ThT fluorescence | Potency, µM (series often up to 57.4 µM), for the others: top-dose activity, negative = inhibition, actives largely listed as inhibitors | 2.1% of 270,000 active | AID 1460, 2008; further: potency means the concentration at half of the fitted maximal effect; nearly all actives have a fitted effect of over 55% in size
Target sequence (P10636 561-689 P618L limits assumed): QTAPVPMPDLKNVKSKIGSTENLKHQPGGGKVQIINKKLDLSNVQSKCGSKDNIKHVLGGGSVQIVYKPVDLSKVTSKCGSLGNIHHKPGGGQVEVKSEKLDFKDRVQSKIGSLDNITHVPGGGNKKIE
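Fibril formation assay: tau K18 P301L at 15 uM with trace Alexa 594 label, heparin inducer 20 uM, pH 7 sodium acetate buffer, 37 C for 6 hr; endpoint ThT signal.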
G9a inh: qHTS Assay for Inhibitors of Histone Lysine Methyltransferase G9a; Histone-lysine N-methyltransferase EHMT2 (Homo sapiens), Q96KQ7; G9a H3K9 monomethylation, AlphaScreen, 2 h; Potency, µM (titrated, usually from 102 µM), inactives show top-dose activity, negative = inhibition, most hits filed as inhibitors; 8.8% of 350,000 active; AID 504332, 2011; further: potency means the concentration at half of the fitted maximal effect; nearly all actives have a fitted effect of over 75% in size
Target sequence (Q96KQ7 913-1193 limits assumed): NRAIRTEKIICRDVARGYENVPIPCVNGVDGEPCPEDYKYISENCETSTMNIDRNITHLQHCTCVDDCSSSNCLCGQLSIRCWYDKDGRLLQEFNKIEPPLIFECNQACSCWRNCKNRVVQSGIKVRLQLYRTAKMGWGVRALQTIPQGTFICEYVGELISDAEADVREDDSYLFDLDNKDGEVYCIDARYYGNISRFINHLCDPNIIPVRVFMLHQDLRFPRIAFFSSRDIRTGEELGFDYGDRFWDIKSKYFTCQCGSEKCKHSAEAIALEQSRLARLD
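Compounds were preincubated with 20 nM G9a for 15 min, after which biotinylated H3K9 peptide (500 nM) and SAM (20 uM) started a 2 h room-temperature reaction. Monomethylated product was quantified by antibody-based AlphaScreen chemiluminescence.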
Sfp inh: qHTS Assay for Inhibitors of Bacillus subtilis Sfp phosphopantetheinyl transferase (PPTase); Potency, µM, without a hit: largest response in the series, negative = inhibition, usual class: inhibitors; Biochemical Sfp PPTase activity, qHTS; 4'-phosphopantetheinyl transferase ffp (Bacillus subtilis), Q9F4F7; 3.5% of 310,000 active;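 further: the enzyme is Sfp with the accession as filed and its product quenches rhodamine fluorescence; potency means the concentration at half of the fitted maximal effect; 0% = enzyme reaction without inhibitor and -100% = no enzyme wells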
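After 15 min at room temperature with compound, 15 nM Sfp received 5 uM rhodamine-CoA plus 12.5 uM BHQ-2-ybbR (50 mM Hepes pH 7.6, 10 mM MgCl2). Rate came from the fluorescence difference over 30 min, ex 525/em 598 nm.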
Tau fibril FP: qHTS for Inhibitors of Tau Fibril Formation, Fluorescence Polarization. AID 1468, 2008. Potency, µM (highest dose often 57.7 µM), without a hit: at the top dose activity, negative = inhibition, usual class: inhibitors. K18 P301L tau heparin fibrillization, Alexa594 FP, 6 h. 0.39% of 280,000 active; further: potency means the concentration at half of the fitted maximal effect; nearly all actives have a fitted effect of over 55% in size
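Human K18 P301L fragment (15 uM unlabeled plus 0.24 uM Alexa 594-labeled) in 100 mM sodium acetate pH 7 with compound, aggregation induced by 20 uM heparin for 6 hr at 37 C. ThT (30 uM) added for 1 hr, then Alexa 594 FP read.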
Coupling enz: qHTS Assay for Inhibitors of Fructose-1,6-bisphosphate Aldolase from Giardia Lamblia: Coupling assay counterscreen; coupling enzyme system counterscreen, AmpLite Red fluorescence; activity change, negative = inhibition, % at 58.2 µM, hits read low; 0.67% of 290,000 active; AID 2472, 2010; in the data active means activity change below about -30%
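Activity here indicates interference with the coupling reaction, not aldolase inhibition. Compounds at 57.5 uM final met coupling enzymes for 10 min at RT; substrate and AmpLite Red detection followed, with a 525/598 nm fluorescence read after 20 min.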
Tau fluor counter: Counterscreen qHTS for Inhibitors of Tau Fibril Formation, Fluorescence Polarization; tau K18 P301L Alexa594 fluorescence, heparin fibrillization; Potency, µM (highest dose often 57.7 µM), inactives show top-dose activity change, negative = decrease; 0.93% of 280,000 active; AID 1463, 2008; further: potency means the concentration at half of the fitted maximal effect; nearly all actives have a fitted effect of over 55% in size
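Human tau K18 P301L (15 uM unlabeled, 0.24 uM Alexa 594-labeled) in 100 mM sodium acetate pH 7 with 20 uM heparin, 6 hr at 37 C. ThT 30 uM added, 1 hr ambient; Alexa 594 FP and total fluorescence read at 555/632 nm.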
* hit, by the source's call; ? = inconclusive; . = no result shown; ! = not confirmed by another sample; [ ] = another dose, or the depositor's remark. Unless noted, the call rests on the fitted dose curve; in most records, active means well fitted curve in the direction sought with a large enough effect; inconclusive means small, poorly fitted or top-dose-only effect, or another doubt; inactive means no such curve, though single readings can be large; an effect the other way counts as inactive or inconclusive. Unless noted, on the % scale 0 is the no-effect control and ±100 the full control effect.

SMILES | Tau ThT inhib | G9a inh | Sfp inh | Tau fibril FP | Coupling enz | Tau fluor counter
COc1cccc(CN2CCN(C(=O)Cc3ccccc3OC)CC2)c1 | . | . | 8.0% | . | 3.8 | .
F/C(COc1ccc2c(c1)[nH]c1ccccc12)=C1/CN2CCC1CC2 | . | ? | ? | . | 1.7 | .
O=c1[nH]c(=O)n(CCC2=CCCCC2)c(O)c1/C=N/N1CCOCC1 | -6.5% | . | 8.9% | 5.7% | -1.3 | 3.0%
COP(=S)(OC)Oc1ccc([N+](=O)[O-])cc1 | -14.3% | . | -3.2% | 16.8% | 3.1 | 5.3%
CC(C)C[C@H]1C(=O)N2CCC[C@@H]2[C@@]2(O)O[C@](NC(=O)[C@@H]3C=C4c5cccc6[nH]cc(c56)C[C@@H]4N(C)C3)(C(C)C)C(=O)N12 | . | ? | -17.1% | . | -25.9 | .
CC(C)[C@]1(NC(=O)[C@@H]2C=C3c4cccc5[nH]cc(c45)C[C@H]3N(C)C2)O[C@@]2(O)C3CCCN3C(=O)[C@H](Cc3ccccc3)N2C1=O (some centres not stated) | ? | . | -13.0% | -12.2% | -31.8* | -29.2%
Cc1ccc(N2C(=O)NC(=O)/C(=C/c3ccoc3)C2=O)cc1 | . | . | 25.1µM* | -12.0% | 1.8 | -14.3%
CCc1ccccc1N1C(=O)/C(=C/c2ccc(N3CCN(C)CC3)o2)C(=O)NC1=S | ? | ? | -6.9% | -5.2% | -2.8 | -3.6%
CC(=O)O[C@H]1CCC2C3CCC4=CC(=O)CCC4=C3C=C[C@@]21C (some centres not stated) | . | 44.7µM* | ? | . | -9.7 | .
COc1cc(CNCCc2c[nH]c3ccccc23)cc(OC)c1 | . | 31.6µM* | 1.9% | . | 0.6 | .
CC(=O)O[C@@H]1C[C@@]2(C)C(c3ccoc3)C[C@H]3O[C@]32[C@]2(C)C(=O)C(O)=C3C(C)(C)C(=O)C=C[C@]3(C)C12 (some centres not stated) | 25.1µM* | . | -5.8% | ? | 1.1 | -8.5%
S=P(Nn1cnnc1)(c1ccc(Br)cc1)c1ccc(Br)cc1 | ? | -21.4% | 79.4µM* | 8.6% | 0.9 | ?
O=C(NC1(C(F)(F)F)Oc2ccc(Cl)cc2O1)N1CCC2(CC1)OCCO2 (configuration not stated) | ? | ? | 79.4µM* | -5.9% | -16.2 | -20.5%
COc1ccccc1OCC#CCN1CCCCCC1 | -1.8% | 10µM* | -19.4% | -4.8% | 4.5 | -0.5%
O=C1NC(=O)C(=C/C=C/c2coc3ccc(Br)cc3c2=O)C(=O)N1 | 7.94µM* | 8.91µM* | -14.3% | ? | 6.0 | -19.6%
COC(=O)c1c(C)n(Cc2ccc3c(c2)OCO3)c2ccc(O)cc12 | ? | 35.5µM* | -7.7% | 13.9% | -2.0 | ?
CC(=O)OCOCC(=O)OCO[P+](=O)C(OCOC(C)=O)c1cc([N+](=O)[O-])ccc1Oc1ccc(Br)cc1 (configuration not stated) | -8.2% | 14.3%[59 µM] | 18.3% | -5.7% | . | -5.0%
CN1CCc2nc3sc(C(=O)NC4CC4)c(N)c3cc2C1 | ? | 8.91µM* | 31.6µM* | -5.6% | -24.9 | -10.9%
COc1ccccc1NC(=O)c1oc2ccccc2c1NC(=O)c1ccccc1C(F)(F)F | -0.8% | 0.9%[59 µM] | . | ? | . | ?
CC1=C2C(=COC(C)C2C)C(=O)C(C(=O)O)=C1O (configuration not stated) | ? | ? | -12.8% | -4.1% | -35.5* | -15.8%
CCN(CC)c1ccc(N=Cc2c(O)n(-c3ccc(OC)cc3)c(=O)[nH]c2=O)cc1 | ? | 50.1µM* | ? | -1.2% | -4.8 | -23.4%
O=C1CS[C@@H](c2ccccc2Cl)c2cc(Cl)ccc2N1 | ? | . | -2.0% | 4.0% | -2.7 | -28.2%
O=C(C[N+]12CCC(CC1)C(OC(=O)c1ccccc1)C2)c1ccc([N+](=O)[O-])cc1 (configuration not stated) | -17.5% | . | -1.0% | 8.2% | 0.0 | -5.2%
C[C@@]12CCC(=O)C[C@@H]1CC[C@@H]1[C@@H]2CC[C@]2(C)C(=O)CC[C@@H]12 | -5.7% | -41.4%[2.33 µM] | 12.4% | -9.4% | 3.6 | -11.8%
COc1ccc(CCNCc2ccc(Br)cc2)cc1OC | . | -16.9% | -20.7% | . | 1.1 | .
SMILES | Tau ThT inhib | G9a inh | Sfp inh | Tau fibril FP | Coupling enz | Tau fluor counter
Cc1ccc(N2C(=O)NC(=O)/C(=C\c3cn(CC(=O)O)c4ccccc34)C2=O)cc1 | . | 25.1µM* | -24.8% | . | -2.6 | .
CC1(C)C2C[C@@H](O)[C@]3(C)C(CC[C@@]4(C)[C@H](c5ccoc5)C[C@H]5O[C@]543)[C@@]2(C)[C@@H](O)C[C@H]1O (some centres not stated) | -4.5% | . | -23.6% | 0.0% | -0.6 | -0.3%
CC(C)C[C@H](NC(=O)[C@H](Cc1ccccc1)NC(=O)CNC(=O)[C@@H](COC(C)(C)C)NC(=O)[C@@H](N)Cc1ccc(O)cc1)C(=O)N[C@H](C(=O)O)[C@@H](C)OC(C)(C)C | . | . | 14.6% | . | -2.6 | .
Cc1cc(/C=C2\C(=O)NC(=O)N(c3ccccc3)C2=O)c(C)n1-c1ccc(C(=O)O)c(Cl)c1 | . | 44.7µM* | -20.7% | . | 6.2 | .
CC(C)c1ccc(N2C(=O)CC(=O)NC2=O)cc1 | . | -28.9% | 7.4% | . | 2.2 | .
CCC(C)NC(=O)c1c(N)n(CCCOC)c2nc3ccccc3nc12 (configuration not stated) | ? | 99.5% | 2.3% | 0.9% | -34.2* | ?
Nc1c(C(=O)Nc2ccc(F)c(Cl)c2)sc2nc3c(cc12)N1CCC3CC1 | ? | 8.91µM* | . | 17.4% | . | ?
O=C(O)CCn1cc(C=C2C(=O)NC(=O)NC2=O)c(-c2ccc(Br)cc2)n1 | ? | 10µM* | ? | -4.9% | 10.2 | -5.3%
O=[N+]([O-])c1c(Cl)cccc1-c1c[nH]cc1Cl | . | ? | -3.0% | . | . | .
COC(=O)[C@@]1(O)C[C@@H]2O[C@@]1(C)n1c3ccccc3c3c4c(c5c6ccccc6n2c5c31)C(=O)NC4 | . | . | -3.4% | . | -1.0 | .
COC[C@H]([C@@H](O)[C@@H](O)C(=O)NCC[C@@H](C)c1nc(/C=C/C[C@H]2OC3(C[C@H](O)[C@H]2C)OC([C@@H](C[C@@H](O)[C@@H](C)[C@@H](O)[C@@H](C)/C=C(C)/C(C)=C/C=C/C(C)=C\C#N)OC)[C@@H](OP(=O)(O)O)C3(C)C)co1)N(C)C (some centres not stated) | -2.7% | 27.1%[59 µM] | 16.4% | 0.8% | 2.8 | -2.8%
CCCCCCCCCCCCCCCCOC[C@@H](O)COP(=O)([O-])OCC[N+](C)(C)C | -7.6% | 25.6%[59 µM] | 6.9% | 0.4% | 2.5 | -6.4%
CCCCN(CC)c1c([N+](=O)[O-])cc(C(F)(F)F)cc1[N+](=O)[O-] | -5.4% | . | 8.1% | ? | 3.8 | -15.3%
Cc1ccc2oc(-c3ccccc3)cc(=O)c2c1 | ? | . | 7.7% | ? | 0.6 | -23.5%
CN(C)c1ccc(NC(=O)c2sc3nc4c(cc3c2N)N2CCC4CC2)cc1 | ? | 5.01µM* | . | -7.1% | . | ?
